Measured values published in PubChem BioAssay (Tox21).
Records with an inconclusive call do not appear. Active and inactive are the calls of the source. Unless noted, the call rests on the fitted dose curve; in most records, active means well fitted curve in the direction sought with a large enough effect in the repeat runs; inconclusive means weak or mixed curves; inactive means no such curve, though single readings can be large; an effect the other way counts as inactive or inconclusive.

Key:
[1] = qHTS assay to identify small molecule agonists of the peroxisome proliferator-activated receptor delta (PPARd) signaling pathway - cell viability counter screen (AID 743211); further: on the % scale 0 is the no-effect control and ±100 the full control effect; nearly all actives have a fitted effect of over 55% in size
Outline: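 Viability of GeneBLAzer PPARd UAS-bla HEK293H cells was assessed after 17 h compound incubation at 37C, using CellTiter-Glo reagent added after the reporter read and luminescence recorded 30 min later.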

[2] = target: Peroxisome proliferator-activated receptor delta (Homo sapiens) (UniProt Q03181); assay: qHTS assay to identify small molecule agonists of the peroxisome proliferator-activated receptor delta (PPARd) signaling pathway (AID 743212; calls by dose curve; further: on the % scale 0 is the no-effect control and ±100 the full control effect)
Outline: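 HEK293H PPARd-bla cells; 5 h preincubation 37 C/5% CO2; compound (DMSO) 37 C; LiveBLAzer B/G FRET substrate 2 h RT; fluorescence intensity.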

[3] = qHTS assay to identify small molecule antagonists of the peroxisome proliferator-activated receptor delta (PPARd) signaling pathway - cell viability counter screen (AID 743213); further: on the % scale 0 is the no-effect control and ±100 the full control effect; nearly all actives have a fitted effect of over 50% in size
Outline: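 Viability counter-screen, qHTS format: PPARd-bla HEK293H, L165041 300 nM final, 17 h compound exposure at 37 C, CellTiter-Glo luminescence after 30 min RT.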

[4] = target: Peroxisome proliferator-activated receptor delta (Homo sapiens) (UniProt Q03181); assay: qHTS assay to identify small molecule antagonists of the peroxisome proliferator-activated receptor delta (PPARd) signaling pathway (AID 743215; active means well fitted inhibition curve with a large enough effect in the signal ratio in the repeat runs, not every such curve was filed as active; the % refers to the signal ratio;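 further: cells stimulated with agonist L165041 at 300 nM final during compound exposure; series mostly up to about 62 µM; on the % scale 0 is the no-effect control and ±100 the full control effect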)
Outline: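 HEK293H UAS-bla, PPARd; agonist L165041 300 nM final with cpd in DMSO; 37 C 17 h; FRET substrate, RT 2 h; fluorescence intensity.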

[5] = target: Bile acid receptor (Homo sapiens) (UniProt Q96RI1); assay: qHTS assay to identify small molecule antagonists of the farnesoid-X-receptor (FXR) signaling pathway (AID 743217; active means well fitted inhibition curve with a large enough effect in the signal ratio in the repeat runs, not every such curve was filed as active; the % refers to the signal ratio; further: on the % scale 0 is the no-effect control and ±100 the full control effect)
Outline: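 GeneBLAzer FXR-UAS-bla HEK 293T, CDCA-stimulated (50 uM final). Compound treatment 16 h, 37 °C. Detection: beta-lactamase cleavage of B/G FRET substrate, fluorescence.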

[6] = qHTS assay to identify small molecule agonists of the farnesoid-X-receptor (FXR) signaling pathway - cell viability counter screen (AID 743218); further: on the % scale 0 is the no-effect control and ±100 the full control effect; nearly all actives have a fitted effect of over 45% in size
Outline: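 Parallel cytotoxicity test: compound-treated (16 h, 37 C) HEK 293T FXR-bla reporter cells were lysed with CellTiter-Glo and luminescence recorded.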

[7] = target: Bile acid receptor (Homo sapiens) (UniProt Q96RI1); assay: qHTS assay to identify small molecule agonists of the farnesoid-X-receptor (FXR) signaling pathway (AID 743220; active means well fitted activation curve with a large enough effect in the signal ratio in the repeat runs, not every such curve was filed as active; the % refers to the signal ratio; further: on the % scale 0 is the no-effect control and ±100 the full control effect)
Outline: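 Beta-lactamase reporter under UAS control in GeneBLAzer FXR HEK 293T cells (5000/well) measured with LiveBLAzer FRET substrate after 2 h at room temperature. Compound exposure lasted 16 h at 37C.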

[8] = qHTS assay to identify small molecule antagonists of the farnesoid-X-receptor (FXR) signaling pathway - cell viability counter screen (AID 743221; active means well fitted cell-killing curve with a large enough effect in the repeat runs, not every such curve was filed as active; further: on the % scale 0 is the no-effect control and ±100 the full control effect; nearly all actives have a fitted effect of over 50% in size)
Outline: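 Quantitative HTS of the Tox21 10K library run in parallel with the beta-lactamase reporter read. HEK 293T cells carrying a UAS-driven bla reporter got compound and 50 uM CDCA (final) for 16 h; ATP-based luminescence followed.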

[9] = target: Vitamin D3 receptor (Homo sapiens) (UniProt P11473); assay: qHTS assay to identify small molecule agonists of the vitamin D receptor (VDR) signaling pathway (AID 743222; calls by dose curve; further: on the % scale 0 is the no-effect control and ±100 the full control effect)
Outline: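 In VDR-bla cells, compound-induced beta-lactamase expression is quantified by FRET substrate fluorescence. Treatment lasts 16 h at 37C; substrate develops 2 h at room temperature.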

[10] = qHTS assay to identify small molecule agonists of the vitamin D receptor (VDR) signaling pathway - cell viability counter screen (AID 743224); further: series mostly up to about 63 µM; on the % scale 0 is the no-effect control and ±100 the full control effect; nearly all actives have a fitted effect of over 50% in size
Outline: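 Plated VDR-bla cells (4 h, 37C) received compound, incubated 16 h, then LiveBLAzer substrate 2 h RT; CellTiter-Glo added afterwards, luminescence read at 30 min.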

[11] = qHTS assay to identify small molecule agonists of the NFkB signaling pathway (AID 1159509; active means well fitted curve in the direction sought with a large enough effect in the signal ratio in the repeat runs, not every such curve was filed as active; the % refers to the signal ratio)
Outline: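 ME-180 NFkB-bla, 2,000 cells/well, overnight plating; cpd pinned in DMSO, 5 h 37 C; B/G FRET substrate 1.5 h RT; ex 405, em 460/530 nm.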

[12] = qHTS assay to identify small molecule agonists of the NFkB signaling pathway - cell viability counter screen (AID 1159515; calls by dose curve; further: series mostly up to about 61 µM; on the % scale 0 is the no-effect control and ±100 the full control effect; nearly all actives have a fitted effect of over 55% in size)
Outline: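 Using the same wells as the NFkB reporter read, ME-180 NFkB-bla cells given compounds for 5 hr were assessed for viability via CellTiter-Glo, with luminescence taken after a 30 min room-temperature incubation.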

[13] = qHTS assay to identify small molecule agonists of the endoplasmic reticulum stress response signaling pathway (AID 1159516; active means well fitted activation curve with a large enough effect in the signal ratio in the repeat runs, not every such curve was filed as active; the % refers to the signal ratio; further: on the % scale 0 is the no-effect control and ±100 the full control effect)
Outline: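 An ESRE-bla HeLa cell assay: compounds were pin-transferred from DMSO onto overnight-plated cells and left 5 hr at 37 C. Substrate was then loaded for 2 hr at room temperature before reading fluorescence at 460 nm and 530 nm.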

[14] = qHTS assay to identify small molecule agonists of the endoplasmic reticulum stress response signaling pathway - cell viability counter screen (AID 1159517; calls by dose curve;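 further: HeLa cells carrying an ER stress response element beta-lactamase reporter; series mostly up to about 61 µM; on the % scale 0 is the no-effect control and ±100 the full control effect; nearly all actives have a fitted effect of over 50% in size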)
Outline: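 HeLa cells carrying an ESRE-driven beta-lactamase reporter receive compound for 5 hr at 37 C. Cell viability is then gauged with CellTiter-Glo by luminescence, 30 min at room temperature.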

[15] = qHTS assay to identify small molecule antagonists of the retinoid-related orphan receptor gamma (ROR-gamma) signaling pathway - cell viability counter screen (AID 1159520)
Outline: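 Cytotoxicity was read from cellular ATP (CellTiter-Glo luminescence) after 16 hr at 37 C with 1 uM doxycycline induction. The inducer was added 2 hr after compound transfer to Tet-on ROR gamma CHO cells.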

[16] = target: Nuclear receptor ROR-gamma (Homo sapiens) (UniProt P51449); assay: qHTS assay to identify small molecule antagonists of the retinoid-related orphan receptor gamma (ROR-gamma) signaling pathway (AID 1159521)
Outline: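 RORγ antagonism is scored from reduced reporter luminescence in Tet-on CHO cells. Induction used 1 uM final doxycycline hyclate for 16 h at 37 C, following a 2 h compound exposure.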

[17] = qHTS assay to identify small molecule agonists of the AP-1 signaling pathway - cell viability counter screen (AID 1159525; calls by dose curve; further: nearly all actives have a fitted effect of over 55% in size)
Outline: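 Luminescent ATP readout (Cell Titer Glo, 30 min RT), normalised to DMSO and tetra n-octyl ammonium bromide controls. Cells were ME-180 AP-1-bla in 0.5% dialyzed FBS Opti-MEM, with a 5 h, 37 °C compound exposure.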

[18] = qHTS assay to identify small molecule agonists of the AP-1 signaling pathway (AID 1159526; calls by dose curve; further: on the % scale 0 is the no-effect control and ±100 the full control effect)
[19] = qHTS assay to identify small molecule antagonists of the vitamin D receptor (VDR) signaling pathway - cell viability counter screen (AID 743225)
Outline: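 Cells (VDR-UAS-bla HEK 293T) are plated, rested 4 h at 37C, dosed with compound and 3 nM final 1-alpha,25-dihydroxy vitamin D3, and incubated 16 h. Viability is taken from CellTiter-Glo luminescence in the reporter wells.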

[20] = target: Vitamin D3 receptor (Homo sapiens) (UniProt P11473); assay: qHTS assay to identify small molecule antagonists of the vitamin D receptor (VDR) signaling pathway (AID 743223; active means well fitted inhibition curve with a large enough effect in the signal ratio in the repeat runs, not every such curve was filed as active; the % refers to the signal ratio; further: on the % scale 0 is the no-effect control and ±100 the full control effect)
Outline: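 Fluorescence from LiveBLAzer B/G FRET substrate, read after 2 h at room temperature, reflects beta-lactamase reporter activity in VDR-bla cells treated 16 h at 37C with compounds and agonist 1alpha,25-dihydroxyvitamin D3 (3 nM final).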

Chain of Bile acid receptor (Homo sapiens) (Q96RI1 whole entry, looked up): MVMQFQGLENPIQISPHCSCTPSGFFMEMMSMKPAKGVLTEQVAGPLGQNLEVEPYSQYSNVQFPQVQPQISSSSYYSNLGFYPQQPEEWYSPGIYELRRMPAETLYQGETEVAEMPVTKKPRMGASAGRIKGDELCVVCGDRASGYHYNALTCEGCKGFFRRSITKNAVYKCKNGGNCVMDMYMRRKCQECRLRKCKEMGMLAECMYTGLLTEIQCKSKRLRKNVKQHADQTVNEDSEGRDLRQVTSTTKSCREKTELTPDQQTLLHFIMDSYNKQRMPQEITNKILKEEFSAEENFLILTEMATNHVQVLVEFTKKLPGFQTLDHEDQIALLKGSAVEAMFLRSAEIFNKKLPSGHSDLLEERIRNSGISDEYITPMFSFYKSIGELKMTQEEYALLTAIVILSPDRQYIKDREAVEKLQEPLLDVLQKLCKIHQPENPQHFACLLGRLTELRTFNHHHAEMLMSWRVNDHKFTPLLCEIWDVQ
Chain of Peroxisome proliferator-activated receptor delta (Homo sapiens) (Q03181 whole entry, looked up): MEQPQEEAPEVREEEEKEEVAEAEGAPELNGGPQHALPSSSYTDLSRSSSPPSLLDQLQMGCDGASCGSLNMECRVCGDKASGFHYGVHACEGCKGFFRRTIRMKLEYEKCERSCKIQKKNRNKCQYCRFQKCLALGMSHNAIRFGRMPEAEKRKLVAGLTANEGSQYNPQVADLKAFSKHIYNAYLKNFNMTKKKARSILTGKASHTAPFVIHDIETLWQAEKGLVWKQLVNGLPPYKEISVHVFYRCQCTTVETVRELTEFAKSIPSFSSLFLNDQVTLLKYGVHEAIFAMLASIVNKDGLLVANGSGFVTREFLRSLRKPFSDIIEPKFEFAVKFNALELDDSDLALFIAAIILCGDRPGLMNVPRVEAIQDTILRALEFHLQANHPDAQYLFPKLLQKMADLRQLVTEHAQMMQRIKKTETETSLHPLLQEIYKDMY
Chain of Vitamin D3 receptor (Homo sapiens) (P11473 whole entry, looked up): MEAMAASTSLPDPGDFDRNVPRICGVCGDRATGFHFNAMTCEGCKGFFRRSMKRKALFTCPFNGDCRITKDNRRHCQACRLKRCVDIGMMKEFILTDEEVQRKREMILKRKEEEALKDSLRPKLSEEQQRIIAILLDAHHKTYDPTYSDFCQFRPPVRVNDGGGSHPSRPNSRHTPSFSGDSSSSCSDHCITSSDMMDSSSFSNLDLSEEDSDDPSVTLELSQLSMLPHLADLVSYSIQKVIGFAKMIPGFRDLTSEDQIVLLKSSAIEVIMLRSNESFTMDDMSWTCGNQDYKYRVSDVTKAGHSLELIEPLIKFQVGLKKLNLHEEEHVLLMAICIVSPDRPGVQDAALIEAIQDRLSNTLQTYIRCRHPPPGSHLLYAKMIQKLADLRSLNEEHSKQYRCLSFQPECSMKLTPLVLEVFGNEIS

O=C1c2ccccc2C(=O)N1CCl
inactive: outcome [1] | outcome [2] | outcome [3] | outcome [4] | Potency [5] | Potency [6] | Potency [7] | outcome [8] | outcome [9] | Potency [10] | outcome [11] | outcome [12] | outcome [13] | Potency [14] | outcome [15] | outcome [16] | outcome [17] | outcome [18]

OCCCCC(O)CO (stereo unspecified)
inactive: outcome [1] | outcome [2] | outcome [3] | outcome [4] | Potency [5] | Potency [6] | Potency [7] | outcome [8] | outcome [9] | Potency [10] | outcome [19] | outcome [11] | outcome [12] | outcome [13] | Potency [14] | outcome [15] | outcome [16] | outcome [17] | outcome [18]

COc1cc(N)ccc1C
inactive: outcome [1] | outcome [2] | outcome [3] | outcome [4] | Potency [5] | Potency [6] | Potency [7] | outcome [8] | outcome [9] | outcome [20] | outcome [19] | outcome [11] | outcome [12] | outcome [13] | Potency [14] | outcome [15] | outcome [16] | outcome [17] | outcome [18]

CN(CCOc1ccc(NS(C)(=O)=O)cc1)CCc1ccc(NS(C)(=O)=O)cc1
inactive: outcome [1] | outcome [2] | outcome [3] | outcome [4] | Potency [5] | Potency [6] | Potency [7] | outcome [8] | outcome [11] | outcome [12] | outcome [13] | Potency [14] | outcome [15] | outcome [16] | outcome [17] | outcome [18]

CC(=O)c1sc(C)nc1C
inactive: outcome [1] | outcome [2] | outcome [3] | outcome [4] | Potency [5] | Potency [6] | Potency [7] | outcome [8] | outcome [9] | outcome [20] | outcome [11] | outcome [12] | outcome [13] | Potency [14] | outcome [15] | outcome [16] | outcome [17] | outcome [18]

N[C@@H](COP(=O)(O)O)C(=O)O
inactive: outcome [1] | outcome [2] | outcome [3] | outcome [4] | Potency [5] | Potency [6] | Potency [7] | outcome [8] | outcome [9] | Potency [10] | outcome [19] | outcome [11] | outcome [12] | outcome [13] | Potency [14] | activity, negative = cytotoxicity [15] -0.691% [at 19 µM] | activity change, negative = inhibition [16] -15% [at 19 µM] | viability change, negative = cytotoxic [17] 11.4% [at 15.8 µM] | activation [18] -0.856% [at 15.8 µM]

c1ccc2c(c1)ccc1c3ccccc3ccc21
inactive: outcome [1] | outcome [2] | outcome [3] | outcome [4] | Potency [5] | Potency [6] | Potency [7] | outcome [8] | outcome [9] | outcome [20] | Potency [10] | outcome [11] | outcome [12] | outcome [13] | Potency [14] | outcome [15] | outcome [16] | outcome [17] | outcome [18]

CC(C)NCC(O)COc1ccc(COCCOC(C)C)cc1 (stereo unspecified)
inactive: outcome [1] | outcome [2] | outcome [3] | outcome [4] | Potency [5] | Potency [7] | outcome [8] | outcome [9] | Potency [10] | outcome [19] | outcome [11] | outcome [12] | outcome [13] | Potency [14] | outcome [15] | outcome [16] | outcome [17] | outcome [18]
